From PubChem BioAssay
Most compounds without a hit are left out; they make up all but 19% or so of the library.
KB-3-1 tox: KB-3-1 parental cell cytotoxicity; KB-3-1 viability, CellTiter-Glo ATP luminescence, 72 h; Potency, µM (series often up to 46.1 µM), usual class: cytotoxic; 400,000 compounds, 1.4% hits; AID 1347075; further: nearly all actives have a fitted effect of over 60% in size
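Cells are dispensed, compounds pinned in, plates held at 37 °C for 72 h, then CellTiter-Glo is added and luminescence read after 10 minutes. Cell line: parental KB-3-1 in phenol-red-free DMEM, 10% FBS.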
HT1080-NT tox: kills 2HG-producing HT-1080-NT fibrosarcoma cells; HT-1080-NT fibrosarcoma viability, CellTiter-Glo ATP luminescence, 48 h; Potency, µM (series often up to 46.1 µM), without a hit: top-dose activity, negative = less viability, most hits filed as cytotoxic; 360,000 compounds, 1.6% hits; AID 686970;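 further: NT is the 2HG producing partner of a matched IDH1 knockdown line; 0% = DMSO-treated cells and -100% = media-only wells without cells; nearly all actives have a fitted effect of over 55% in size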
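Luminescent CellTiter-Glo readout after 48 hours of compound exposure at 37 degrees C defined viability of HT-1080-NT cells. Activity was normalized to DMSO wells and cell-free media wells; concentration-response curves were fitted and assigned curve classes.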
DT40 TDP1 no CPT: qHTS for Inhibitors of human tyrosyl-DNA phosphodiesterase 1 (TDP1): qHTS in cells in absence of CPT; DT40 Tdp1-/- hTDP1 cells, no CPT, ATP luminescence, 48 h; Potency, µM (doses to about 46.2 µM), for inactives: at the top dose activity change, negative = growth inhibition, most hits filed as inhibitors; 420,000 compounds, 15% hits; AID 686978, 2013; further: nearly all actives have a fitted effect of over 55% in size
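Stably hTDP1-transfected Tdp1-null chicken DT40 cells were treated with library compounds minus camptothecin and grown for at least 48 hr at 37 °C, after which cellular ATP was quantified by luminescence.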
DT40 TDP1 CPT: DT40-hTDP1 cell growth loss with CPT; 420,000 compounds, 12% hits; chicken DT40 Tdp1-/-;hTDP1 cells + 20 nM CPT, ATP luminescence, 48 h; Potency, µM (titrated, usually from 46.2 µM), for the others: at the highest dose activity change, negative = growth inhibition, usual class: inhibitors; AID 686979; further: nearly all actives have a fitted effect of over 55% in size
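Chicken DT40 Tdp1-/- cells complemented with human TDP1, 400 cells/well, exposed to compounds plus 20 nM camptothecin for at least 48 h at 37 C; viability read as ATP content by CellTiter-Glo luminescence.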
HT1080 IDH1KD tx: kills HT-1080 cells with IDH1 knockdown | AID 686971 | 360,000 compounds, 2% hits | HT-1080 IDH1 knockdown viability, ATP luminescence, 48 h | Potency, µM (series often up to 46.1 µM), for inactives: at the top dose activity, negative = toxicity, most hits filed as cytotoxic;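 further: 0% = DMSO wells and -100% = cell-free medium wells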
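IDH1KD HT-1080 cells, 750/well, RPMI + 5% FBS; compound pinned after 2 h settling; 48 h, 37 °C; CellTiter-Glo luminescence; % activity normalised to DMSO and no-cell wells; curves fitted, classed by r2 and efficacy.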
KB-V1 MDR tox: kills drug-selected multidrug resistant KB-V1 cells | KB-V1 MDR cells viability, CellTiter-Glo, 72 h | Potency, µM (top dose mostly 46.1 µM), hits mostly cytotoxic | 400,000 compounds, 3.4% hits | AID 1347076; further: nearly all actives have a fitted effect of over 60% in size
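qHTS viability screen in drug-selected KB-V1 MDR cells: 72 h compound treatment at 37 degrees C, ATP luminescence end point.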
Starred values were filed as active, the others as inactive; i = inactive; ? = inconclusive; · = no result given; [ ] = dose if it differs, or a comment. The call rests on the fitted dose curve; in most records, active means well fitted curve in the direction sought with a large enough effect; inconclusive means small, poorly fitted or top-dose-only effect, or another doubt; inactive means no such curve, though single readings can be large; an effect the other way counts as inactive or inconclusive. Unless noted, on the % scale 0 is the no-effect control and ±100 the full control effect; potency means the concentration at half of the fitted maximal effect.

SMILES	KB-3-1 tox	HT1080-NT tox	DT40 TDP1 no CPT	DT40 TDP1 CPT	HT1080 IDH1KD tx	KB-V1 MDR tox
Cc1cc(C)cc(NS(=O)(=O)c2ccc3[nH]cc(C(=O)N(C)Cc4ccccc4)c(=O)c3c2)c1	i	·	?	0.2%	·	i
O=C(C1CCCN(c2ncnc3c2nc2n3CCCCC2)C1)N1CCN(c2ccc(Cl)cc2)CC1 (centres undefined)	16.4µM*	?	?	?	?	i
O=C(Nc1ccc(Cl)c(Cl)c1)C1=Cc2ccccc2OC1	i	?	23.1µM*	?	?	i
CCC(C(=O)NC1CCCCC1)n1c2ccccc2c2nc(=O)cc(C)n21 (centres undefined)	i	8.6%	-9.8%	-13.1%	14.2%	i
CCCN(CCC)Cc1c(C(=O)N/N=C/C(C)=C\c2ccco2)nnn1-c1nonc1N	i	-30.8%	16.4µM*	20.6µM*	?	?
CN1CC=C2C(C#N)=C(N)C(C#N)(C#N)[C@H](c3ccoc3)[C@H]2C1	i	-3.9%	20.6µM*	?	-3.5%	i
Clc1ccc(C=Cc2ccccn2)c(Cl)c1	i	-12.2%	-21.8%	?	-11.5%	i
O=C(Cc1cccc(F)c1)NO	·	17.3%	-14.7%	-24.8%	22.8%	·
COc1ccc(-c2cc(C(F)(F)F)n3nc(C(=O)Nc4cccc(C(F)(F)F)c4)c(Br)c3n2)cc1	i	·	?	13µM*	·	?
CCN(CC)S(=O)(=O)c1cc(NC(=O)CNc2cccc(S(=O)(=O)N3CCOCC3)c2)ccc1C	8.2µM*	6.51µM*	2.06µM*	5.17µM*	18.4µM*	i
C(=C\c1ccnc2ccccc12)/c1ccccc1	i	·	12.6µM*	?	·	?
CCOC(=O)c1cc(C(=O)OCC)c(=O)[nH]c1SCc1ccccc1	i	-19.2%	24.7%	-10.1%	1.3%	i
Cc1cccc(Cn2nnc(C(=O)Nc3cc(C)ccc3C)c2N)c1	i	·	18.4µM*	29.1µM*	·	?
COc1ccc(OCCSc2ncc(CO)n2C)cc1	i	0.8%	1.6%	-23.7%	3.1%	i
COC(=O)c1ccc2c(=O)[nH]c(CN3c4ccccc4CC3C)nc2c1 (centres undefined)	i	5.7%	?	-16.1%	12.7%	?
Cc1cnc2ccccc2c1C	i	·	-18.7%	1.6%	·	i
CC(C)CN(C(=O)CN(C)CC(=O)Nc1ccc(Cl)c(C(F)(F)F)c1)c1c(N)n(CC(C)C)c(=O)[nH]c1=O	i	-8.4%	18.4µM*	?	-8.3%	i
CCCc1cc(=O)oc2cc(C)cc(OCC(=O)NCCN3CCOCC3)c12	i	-10.7%	8.7%	-17.0%	1.4%	i
Cn1nnnc1SCCCNCc1ccccc1OCc1ccc(F)cc1	i	·	?	?	·	?
CCc1ccccc1N(CC)C(=O)c1cn(CC)c(=O)c2cc(OC)c(OC)cc12	i	-1.8%	20.6µM*	?	-13.4%	i
CC(=O)c1ccc(-c2ccc(C(=O)NCC3CCCO3)o2)cc1 (centres undefined)	i	0.5%	-27.8%	2.2%	1.9%	i
CCOc1ccc(NC(=O)Nc2cc(OCC(F)(F)F)cc(OCC(F)(F)F)c2)cc1	?	-1.7%	2.91µM*	2.91µM*	?	i
Cc1cc2nc(-c3ccc4c(c3)CCC4)ccn2n1	i	-17.2%	-29.9%	?	-18.7%	i
CCOc1cccc(/C=N/NC(=O)c2ccc3c(c2)OCCO3)c1O	?	?	4.11µM*	2.59µM*	?	?
COc1cccc(CNC(=S)Nc2ccc3c(c2)c(=O)n(C)n3C)c1	i	?	-2.0%	-2.9%	1.2%	i
SMILES	KB-3-1 tox	HT1080-NT tox	DT40 TDP1 no CPT	DT40 TDP1 CPT	HT1080 IDH1KD tx	KB-V1 MDR tox
COc1ccccc1CN1C[C@@H]2C[C@@H](C3=Cc4cccc(OC)c4OC3)N3CCC[C@@]23C1=O	i	-8.0%	?	?	-25.4%	i
CCc1ccc(NC(=O)N2CCOc3ccc(Cl)cc32)cc1	·	·	13µM*	-18.9%	·	·
Cc1cc(N2CCN(C)CC2)nc2ccc(NC(=S)N3CCCCCC3)cc12	i	-14.2%	-29.8%	-4.0%	-9.0%	i
Cc1ccc(NC(=O)Cc2n[nH]c(=O)c3ccccc23)cc1S(=O)(=O)N1CCCCCC1	?	-1.6%	16.4µM*	?	-9.1%	?
CCOC(=O)c1c(NC(=O)COc2ccc(Br)cc2)sc(C(C)=O)c1C	i	·	9.2µM*	?	·	i
CC(SCC(=O)NC(C)C1CC2CCC1C2)C(=O)O (centres undefined)	i	18.5%	5.5%	7.0%	18.7%	i
Cc1ccc(CN2CCC[C@]3(N[C@H](c4ccc(C)cc4)[C@@H]4C(=O)N(Cc5ccccc5)C(=O)[C@@H]43)C2=O)cc1	?	-1.3%	?	?	-0.5%	i
COc1cc(CNc2ncnc3c2ncn3[C@H]2CN(Cc3cccc(C(F)(F)F)c3)C[C@@H](CO)O2)cc(OC)c1OC	i	?	16.4µM*	18.4µM*	-9.1%	i
CCCCc1c(-c2ccccc2OC)ncn1CCc1ccc(OC)cc1	?	16.4µM*	23.1µM*	18.4µM*	?	9.2µM*
COC(=O)C1=CN(c2ccc3c(c2)OCO3)C(N)=C(C#N)C1c1cccc(F)c1 (centres undefined)	2.31µM*	3.66µM*	0.651µM*	1.3µM*	1.84µM*	3.66µM*
c1ccc(CSc2nccc(-c3ccco3)n2)cc1	i	14.9%	?	-27.6%	9.3%	i
O=C(c1cc(-c2ccccc2)nc2ccccc12)N1N=C(C(F)F)CC1(O)C(F)F (centres undefined)	i	-6.1%	-10.4%	-28.7%	-14.6%	i
Cc1cccc(C(=O)NC(=S)NNC(=O)c2ccc(Cl)cc2)c1	?	?	?	?	8.2µM*	?
COc1ccc(-c2cn3cccnc3n2)cc1NC(=O)c1c(F)cccc1F	·	·	25.9µM*	?	·	·
CCCCNC(=S)NNC(=O)c1csc(C(C)C)c1	i	-20.2%	?	?	-6.4%	23.1µM*
